Source: PubChem BioAssay (several laboratories)
Only some compounds are listed: those with a hit (about 4.2% of all), similar ones and a draw of the others.
CCHFV vOTU inh: blocks the CCHF virus ovarian tumor domain protease | 0.55% of 370,000 active | CCHFV vOTU protease, Pep-AMC fluorescence | inhibition, % at 11.5 µM; also: 0% = vehicle wells with enzyme and 100% = no enzyme wells
RecA intein inh: inhibitors of M. tuberculosis RecA intein splicing | 0.75% of 290,000 active | cell-free RecA intein splicing, fluorescence | inhibition, % (no concentration beside the values) | AID 2221; in the data active = inhibition above about 30%;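 also: 0% = vehicle wells and 100% = reference inhibitor control wells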
GDH-TPI inh: counter-screen for M. tuberculosis FBA inhibitors: GDH-TPI coupled enzymes. GDH-TPI coupled enzyme counterscreen, NADH absorbance. inhibition, % at 4.8 µM. 1.2% of 360,000 active;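 also: 0% = DMSO wells and 100% = wells lacking the enzyme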
Mtb FBA inh: inhibits M. tuberculosis FBA enzyme; inhibition, % at 1 µM; purified M. tuberculosis FBA, fluorescence read-out; AID 588726; 2.3% of 360,000 active; in the data active = inhibition above about 27%;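 also: 0% = vehicle and 100% = reference inhibitor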
Target sequence (P9WQA3 whole entry, looked up): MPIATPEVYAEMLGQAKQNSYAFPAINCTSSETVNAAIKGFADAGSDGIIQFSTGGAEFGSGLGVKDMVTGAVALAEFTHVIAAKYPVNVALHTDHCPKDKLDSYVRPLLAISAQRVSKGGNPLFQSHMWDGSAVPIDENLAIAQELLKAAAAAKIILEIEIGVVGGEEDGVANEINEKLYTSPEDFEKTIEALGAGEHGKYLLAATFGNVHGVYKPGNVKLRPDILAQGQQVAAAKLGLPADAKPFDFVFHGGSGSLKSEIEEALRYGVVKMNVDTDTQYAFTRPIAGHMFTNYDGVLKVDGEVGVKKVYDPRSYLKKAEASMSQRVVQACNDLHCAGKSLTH
An asterisk follows results filed as active; . = not tested or not shown; + = active, no number. Rule as the data show it, unless noted: active = inhibition above about 30%; inactive = the rest.

SMILES | CCHFV vOTU inh | RecA intein inh | GDH-TPI inh | Mtb FBA inh
OCc1ccc(-c2cncc3nccn23)cc1 | -155 | . | 13 | +
Cc1ccc(NC(=O)c2cccc(-n3cnnn3)c2)cc1Cl | 8 | . | 0 | 0
Nc1nnnn1/N=C/c1cc(Br)ccc1O | -3 | -3 | 32* | -2
Cc1cc(N2CCN(C(=O)c3ccoc3)CC2)n2nc(-c3ccccc3)cc2n1 | 6 | . | 8 | 2
CCCCn1c(-c2ccccc2)nc2c(=O)n(C)c(=O)[nH]c21 | -19 | 2 | 5 | 196*
COc1ccc(-n2c(SCC(=O)Nc3ccccc3-c3ccccc3)nnc2-c2ccco2)cc1 | -2 | . | . | .
CCCc1nc2ccccc2c(=O)n1/N=C/c1ccc(O)cc1O | 2 | -3 | 31* | 0
O=C(Nc1ccccc1Oc1ccccc1)NC1CCCCN(Cc2ccc(Cl)cc2)C1=O (centres undefined) | 1 | . | . | .
Cc1ccc2nc(C)c3c(c2c1)N(c1ccc(F)cc1)CC3 | 4 | -2 | 8 | 4
CN1CCN(c2cc(-c3ccccc3)nc3cc(-c4ccc(F)cc4)nn23)CC1 | -3 | -4 | 3 | 26
O=[N+]([O-])c1ccc(NCCc2ccccc2)c(Br)c1 | -3 | 4 | . | .
Cc1cc(O)c(NC(=S)NC(=O)c2ccc(-c3ccc(Cl)cc3)o2)cc1C | 8 | -4 | 37* | 6
CCOc1ccc(-c2[nH]nc3c2C(c2ccc4c(c2)OCO4)C(C#N)=C(N)O3)cc1OC (centres undefined) | 11 | 60* | -1 | 1
CCc1cc2c(CN3CCN(CC)CC3)cc(=O)oc2cc1O | -304 | -381 | 16 | +
Cn1ccnc1CN1CCCCC1C(=O)Nc1ccc(Oc2cccnc2)cc1 (centres undefined) | -3 | 0 | 2 | 1
CC1=NN(c2ccccc2)C(=O)/C1=C\c1cn(C)c2ccccc12 | 9 | 39* | 2 | -21
COc1ccc(/C=N/NS(=O)(=O)c2ccc(C)cc2)cc1OC(=O)c1ccccc1 | 4 | -5 | 13 | 128*
C=CCn1cc(C(=O)c2cc(Br)ccc2O)cc(C#N)c1=O | 17 | 4 | 31* | 1
O=C1c2cccc(NCCCNCCO)c2C(=O)c2cccc(NCCCNCCO)c21 | 22 | . | 10 | -7
CCOc1ccc(Nc2nc3ccccc3n3cnnc23)cc1 | 13 | 3 | 32* | -1
CC(OC(=O)c1ccc2c(c1)NC(=O)CS2)C(=O)c1ccc(F)cc1 (centres undefined) | 11 | . | 5 | -1
Cc1nc(N(C)C)c2sc(=S)n(C)c2n1 | -6 | 1 | 31* | 1
C=Cc1ccc(CC2(C)C(=O)Nc3ccc(-c4cccnc4)cc32)cc1 (centres undefined) | 27 | . | 12 | -3
COC(=O)Cc1c(C)c2ccc(OCc3nn[nH]n3)c(C)c2oc1=O | -53 | 0 | 13 | 160*
Cc1cc(=O)oc2c3c(cc(OCC(=O)NCC(=O)N[C@H](C(=O)O)C(C)C)c12)OC(C)(C)CC3 | -275 | -1 | 2 | +
SMILES | CCHFV vOTU inh | RecA intein inh | GDH-TPI inh | Mtb FBA inh
FCCCOc1ccc(-c2ccnc3ncnn23)cc1 | -258 | 1 | 0 | +
CCN1Cc2nnn(Cc3ccc(C)cc3)c2-c2ccccc2S1(=O)=O | -4 | . | . | .
O=c1c2ccccc2oc2cc(NCCCN3CCOCC3)ccc12 | -212 | -495 | 22 | +
Cc1ccc(-c2cc3nc(C)cc(C)n3n2)cc1 | -11 | 5 | -5 | 9
CCOc1ccc(CC2S/C(=N/N=C/c3ccco3)NC2=O)cc1 (centres undefined) | 6 | 0 | 30 | 0
O=C(O)c1ccccc1NC(=O)c1cc2ccccc2oc1=O | 7 | 0 | 50* | 1
COc1ccc(NC(=S)NCC2CCCO2)c(C)c1 (centres undefined) | 20 | 2 | 7 | 2
O=C(/C=C(\Nc1ccccc1)c1ccccc1)c1ccccc1 | 1 | . | . | .
Cc1[nH]c2ccc(C(=O)OCC(=O)Nc3cccc(S(N)(=O)=O)c3)cc2c1C | 3 | . | -4 | 0
CCOC(=O)CSc1nnc(C)c(=O)[nH]1 | -1 | 0 | -8 | -2
Cc1ccc(-n2c(-c3cccs3)nc3ccccc3c2=O)cc1 | 6 | -3 | 22 | 1
Cc1cn([C@H]2C[C@H](O)[C@@H](CNCc3ccccc3OCCCN3CCOCC3)O2)c(=O)[nH]c1=O | 7 | . | 3 | 5
CCOC(=O)c1ccc(NC(=O)Nc2nncs2)cc1 | 5 | . | 9 | 0
Cc1nc(C(=O)NCCCO)cc2c1[nH]c1ccccc12 | -12 | 9 | 6 | 19
Cc1ccccc1C(=O)OCC(=O)NCC1COc2ccccc2O1 (centres undefined) | -2 | . | 4 | 1
COc1cc(C(=O)N/N=C/c2sc(=O)n(-c3ccccc3)c2Cl)cc(OC)c1OC | 3 | -1 | 46* | -4
